Experimental data: PubChem BioAssay
Unmarked numbers belong to inactive results. How the calls were made is not given here.

Each compound was assayed against Pantothenate synthetase (Mycobacterium tuberculosis (strain ATCC 25618 / H37Rv)) (UniProt P9WIL5) (assay: Coupled enzyme confirmation of inhibitors against recombinant Mtb PanC (AID 375;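 further: 0% = full reaction with vehicle and 100% = no enzyme background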)). Conditions: coupled enzyme assay; at 10 µM, stronger effect = higher value.
Sequence of Pantothenate synthetase (Mycobacterium tuberculosis (strain ATCC 25618 / H37Rv)) (P9WIL5 whole entry, looked up): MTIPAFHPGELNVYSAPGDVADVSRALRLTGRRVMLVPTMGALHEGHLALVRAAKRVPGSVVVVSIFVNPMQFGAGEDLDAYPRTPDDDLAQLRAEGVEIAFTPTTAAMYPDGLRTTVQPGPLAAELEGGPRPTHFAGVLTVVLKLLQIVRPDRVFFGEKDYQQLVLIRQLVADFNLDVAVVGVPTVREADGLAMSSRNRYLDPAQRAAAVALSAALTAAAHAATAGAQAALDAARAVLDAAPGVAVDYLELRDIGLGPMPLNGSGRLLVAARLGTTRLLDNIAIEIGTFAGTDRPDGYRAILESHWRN
`O=C(COc1ncnc2ccccc12)NCc1ccc2c(c1)OCO2` showed an inhibition of 0%. Work on `COc1cc(NC(=O)c2cccs2)cc(OC)c1` yielded an inhibition of 0%. Compound `CCOC(=O)C1=C(N)c2ccccc2CC1C(C)C` (configuration not stated) has an inhibition of 0%. Work on `O=C(OCC(=O)N1CCCC1)c1ccccc1OCc1ccccc1` yielded an inhibition of 0%. `CC(=O)c1ccc(OCC(O)CN2CC(C)OC(C)C2)cc1` (configuration not stated) gave an inhibition of 0%. With `Cc1cccc(-c2nc(CN3CCCC(C(=O)NC4CCCC4)C3)c(C)o2)c1` (configuration not stated) the inhibition was 0%. Compound `O=C(COc1ccc(=O)n(-c2ccccc2)n1)Nc1ccccc1` has an inhibition of 0%. `CCn1c(=O)cc(OCC(=O)Nc2cc(C)ccn2)c2ccccc21` gave an inhibition of 0%. For `CC1CCC(C(=O)NC(C(=O)NCCN2CCC(C)CC2)C(C)C)CC1` (configuration not stated), the inhibition was 0%. In the case of `CCOc1ccc(C2CC(=O)NC3=C2C(=O)CCC3)cc1Cl` (configuration not stated), the inhibition is reported as 0%. In the case of `C1CCC(C(CC2CCCCN2)C2CCCCC2)CC1` (configuration not stated), the inhibition is reported as 3%. Compound `O=C(NCc1cccnc1)C1CCCN(S(=O)(=O)c2ccc(Cl)cc2)C1` (configuration not stated) has an inhibition of 2%. For `CC(C)Cn1c(N)c(C(=O)COC(=O)c2cc(-c3ccco3)nc3ccccc23)c(=O)n(C)c1=O`, the inhibition was 7%. Work on `CCOc1ccccc1C(=O)NCC(=O)OCC(=O)N1C(C)CCCC1C` (configuration not stated) yielded an inhibition of 7%. In the case of `CN(C)CCOC(c1ccccc1)c1ccccc1` (tested in a mixture with another compound), the inhibition is reported as 0%. In the case of `CCn1c(SCC(=O)Nc2ccccc2F)nc2c(c1=O)SC(C)C2` (configuration not stated), the inhibition is reported as 0%. Compound `CCOc1ccc(S(=O)(=O)Nc2cccc(Cl)c2)cc1` has an inhibition of 1%.
